Common to all, as to assay: NCI-60 one-dose screen, 48 h (100 = growth as untreated, 0 = no growth, -100 = all killed)
Holding throughout (details): 10 µM unless noted

In test [1] the test system is SR leukemia.
For test [2], the system named is RPMI-8226 leukemia.
The test system of test [3] is OVCAR-8 ovarian.
The subject of test [4] is OVCAR-5 ovarian.
For test [5], the system named is OVCAR-4 ovarian.
The subject of test [6] is SK-OV-3 ovarian.
Test [7] has as its system IGROV1 ovarian.
Test [8] deals with OVCAR-3 ovarian.
For test [9], the system named is HS 578T breast.
Test [10] deals with NCI/ADR-RES ovarian.
Test [11] deals with T-47D breast.
Test [12] has as its system MDA-MB-435 melanoma.
Test [13] deals with SW-620 colon.
The subject of test [14] is MCF7 breast.
In test [15] the test system is HCT-116 colon.
Test [16] concerns HCC-2998 colon.
Test [17] relates to KM12 colon.
Test [18] deals with BT-549 breast.

This is part of a sample that, as a whole, favours compounds with a hit. Of some 83,000 tested, about 20% had one in any assay.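 Note: values are percent growth. 100 is the growth of untreated cells, values between 100 and 0 indicate rising inhibition; between -100 and 0 indicates cell death.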 A number with no mark means an inactive call. The source made the active and inactive calls. Rule for the calls: active = growth percent below 10; inactive = the rest.

`Cc1nc(Nc2ccc(NC(=S)Nc3ccccc3)cc2)nc2nc(SCc3ccccc3)[nH]c(=O)c12`: the growth is 61.8% in [1]; 67% in [2]; 82.4% in [3]; 102% in test [4]; 106% in [5]; 109% in test [6]. The growth in test [7] was 65.7%; in test [8] it was 112%; in [9], 105%; in test [10], 110%; in test [11], 88.5%; in [12] it was 109%. Besides, the growth in test [13] is 108%; in test [14] it was 87.3%; in test [15], 112%; in test [16], 111%; in test [17] it was 107%.

On to `COc1ccc(N=c2nc3sc4cc(Cl)ccc4n3c(N)c2C#N)cc1`, for which the growth in test [1] was 91.2%; in test [2] it was 101%; in test [3] it was 59.3%; in test [4], 107%; in test [5], 55.6%; in test [6], 59.4%. The growth in [7] was 80.4%; in test [8], 114%; in test [9], 34.5%; in test [10] it was 63.8%; in [11], 73.7%; in test [12] it was 99.6%. Moreover, the growth in test [13] is 81.1%; in test [14] it was 61.2%; in [15], 93.7%; in test [16], 95.5%.

Turning to `COc1ccc(N(C)c2nc(Cl)nc3cnn(C)c23)cc1`, the growth was 13.2% in [1]; 28.2% in test [2]; 12.6% in [3]; 33% in test [4]; 48.2% in [5]; 10.6% in test [6]. The growth in [7] is 23.7%; in [8] it was 4.74% (active); in test [9] it was 37.8%; in [10], 2.72% (active); in [11] it was 43.5%; in [18], -13.9% (active). Further, the growth in test [12] is -22.8% (active); in test [13] it was 27.8%; in test [14] it was 15.4%; in test [15], -18.4% (active); in test [16] it was 17.6%; in test [17], 6.55% (active).

On to `COC(=O)[C@]12CC[C@@H](C)[C@H](C)[C@@H]1C1=CC[C@@H]3[C@@]4(C)C(C=O)=C[C@@](C)(CO)C4=CC[C@@]3(C)[C@]1(C)CC2`, for which the growth is 15.5% in test [1]; 12.8% in test [2]; 32.2% in test [3]; 62.9% in [4]; 31.7% in [5]; 76.3% in test [6]. Moreover, the growth is 45.4% in test [7]; 24.3% in [8]; 47.5% in [9]; 31.9% in [10]; 20.8% in test [11]; 27.7% in [18]. The growth was 39.6% in test [12]; 27.9% in test [13]; 18.1% in test [14]; 6.65% (active) in test [15]; 16.1% in test [16]; 21.6% in test [17].

With `COc1ccc(NC(=O)C(=O)c2c[nH]c3ccc(F)cc23)cc1`, the growth is 81.4% in test [1]; 92.7% in test [2]; 99% in [3]; 106% in [4]; 102% in test [5]; 89.4% in test [6]. Besides, the growth in test [7] is 118%; in test [8] it was 99.8%; in test [9] it was 104%; in test [10] it was 96.2%; in [12] it was 95.5%; in [13], 99.9%. In addition, the growth in test [14] was 86.3%; in test [15], 79.1%; in test [16], 109%; in test [17], 94.5%.

Consider `C[C@@H]1C(=O)N(C[C@H](Cc2ccccc2)NC(=O)OCc2ccccc2)[C@]1(Cc1ccccc1)C(=O)OC(C)(C)C`, for which the growth was 64.4% in test [1]; 41.3% in test [2]; 66.9% in [3]; 91.5% in test [4]; 52.4% in test [5]; 70.2% in test [6]. For the same molecule, the growth in [7] was 69.7%; in test [8], 70.3%; in test [9], 79.4%; in test [10], 63%; in test [11], 43.3%; in test [12], 76.9%. Besides, the figures for the growth in test [13], in test [14] and in [16] were 83.2%, 61.1% and 87.7%, respectively.

Regarding `Nc1c(C(=O)c2ccc(Cl)s2)sc2nc3c(cc12)CCCC3`, the growth was 97.3% in test [1]; 90.9% in [2]; 105% in [3]; 137% in test [4]; 112% in [5]; 90.8% in [6]. Further, the growth is 104% in [7]; 106% in test [8]; 111% in test [9]; 101% in test [10]; 119% in test [12]; 106% in [13]. The growth in test [14] was 41.3%; in test [15] it was 105%; in [16] it was 111%; in test [17] it was 96.6%.

Take `CSc1ccc(Cl)c(C(=O)Nc2sccc2C(N)=O)c1`: the growth in test [1] was 104%; in [2], 95.3%; in [3], 94.4%; in test [4] it was 98.2%; in [5] it was 83.5%; in test [6], 115%. Besides, the growth was 105% in [7]; 100% in [8]; 99.4% in [9]; 99% in test [10]; 44.1% in test [11]; 110% in test [12]. For the same molecule, the growth in test [13] was 96.5%; in test [14] it was 64.8%; in [15], 109%; in test [16], 102%; in test [17] it was 99.8%.

In the case of `COc1cc2c(cc1OC)-c1ccc3cc4c(cc3c1N(CCN(C)C)C2)OCO4`, the growth in test [1] is 1.13% (active); in test [2] it was -41.1% (active); in test [3], -24.7% (active); in test [4], 8.24% (active); in test [5], 26.7%; in test [6], -21.2% (active). The growth in test [7] was -31.2% (active); in test [8], 8.78% (active); in [9], -2.39% (active); in [10], 72.3%; in [11], -12.3% (active); in [18] it was -2.52% (active). Further, the growth in test [12] is 40%; in [13], 9.79% (active); in [14], 4.64% (active); in [15], -85.8% (active); in [16] it was 26.7%; in [17], 17.1%.
